According to ChEMBL document CHEMBL1961873, “Compounds: GSK PKIS; Assays: Nanosyn kinase panel” (2012):

Tests used:
[1] = target: Fibroblast growth factor receptor 4 (Homo sapiens) (UniProt P22455); details: at 1 µM;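 also: reported figure is the averaged percent inhibition of FGFR4, from the GSK PKIS kinase screening panel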
[2] = target: Tyrosine-protein kinase Fgr (Homo sapiens) (UniProt P09769); details: at 0.1 µM
[3] = target: Tyrosine-protein kinase Fgr (Homo sapiens) (UniProt P09769); details: at 1 µM
[4] = target: Vascular endothelial growth factor receptor 1 (Homo sapiens) (UniProt P17948); details: at 0.1 µM
[5] = target: Vascular endothelial growth factor receptor 1 (Homo sapiens) (UniProt P17948); details: at 1 µM
[6] = target: Receptor-type tyrosine-protein kinase FLT3 (Homo sapiens) (UniProt P36888); details: at 0.1 µM
[7] = target: Receptor-type tyrosine-protein kinase FLT3 (Homo sapiens) (UniProt P36888); details: at 1 µM
[8] = system: T1, Receptor-type tyrosine-protein kinase FLT3 (Homo sapiens), P36888 [D835Y]; details: at 0.1 µM
T1 sequence (whole entry): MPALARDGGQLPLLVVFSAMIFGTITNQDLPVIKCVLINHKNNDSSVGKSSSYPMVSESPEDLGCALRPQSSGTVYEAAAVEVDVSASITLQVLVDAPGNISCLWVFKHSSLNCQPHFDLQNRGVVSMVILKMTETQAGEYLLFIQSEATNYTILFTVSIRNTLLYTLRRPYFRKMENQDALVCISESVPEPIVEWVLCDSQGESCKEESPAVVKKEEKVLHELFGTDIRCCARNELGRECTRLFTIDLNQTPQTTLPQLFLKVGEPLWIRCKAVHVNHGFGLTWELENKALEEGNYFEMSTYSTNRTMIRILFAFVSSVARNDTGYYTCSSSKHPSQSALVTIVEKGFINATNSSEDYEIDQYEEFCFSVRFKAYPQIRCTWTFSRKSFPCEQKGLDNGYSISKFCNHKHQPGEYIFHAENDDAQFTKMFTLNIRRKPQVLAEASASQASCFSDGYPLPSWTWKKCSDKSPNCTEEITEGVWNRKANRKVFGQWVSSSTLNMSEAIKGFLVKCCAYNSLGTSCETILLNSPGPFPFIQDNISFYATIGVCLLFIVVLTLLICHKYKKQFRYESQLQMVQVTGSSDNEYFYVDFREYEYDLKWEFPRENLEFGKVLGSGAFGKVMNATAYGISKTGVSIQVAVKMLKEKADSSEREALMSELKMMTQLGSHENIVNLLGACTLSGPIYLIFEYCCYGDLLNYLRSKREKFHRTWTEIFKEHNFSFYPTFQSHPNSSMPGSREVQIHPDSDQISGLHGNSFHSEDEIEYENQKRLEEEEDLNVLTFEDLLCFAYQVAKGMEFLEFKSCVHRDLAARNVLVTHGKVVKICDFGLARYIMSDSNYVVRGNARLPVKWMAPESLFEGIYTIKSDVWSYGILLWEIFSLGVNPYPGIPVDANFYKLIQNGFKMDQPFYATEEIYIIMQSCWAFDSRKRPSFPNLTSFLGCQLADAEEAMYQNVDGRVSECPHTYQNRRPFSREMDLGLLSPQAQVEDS

[9] = target: Non-receptor tyrosine-protein kinase TYK2 (Homo sapiens) (UniProt P29597); details: at 1 µM;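 also: values are mean percent inhibition of TYK2 kinase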
[10] = target: T2, Tyrosine-protein kinase receptor TYRO3 (Homo sapiens) (UniProt Q06418); details: at 0.1 µM
T2 sequence (whole entry): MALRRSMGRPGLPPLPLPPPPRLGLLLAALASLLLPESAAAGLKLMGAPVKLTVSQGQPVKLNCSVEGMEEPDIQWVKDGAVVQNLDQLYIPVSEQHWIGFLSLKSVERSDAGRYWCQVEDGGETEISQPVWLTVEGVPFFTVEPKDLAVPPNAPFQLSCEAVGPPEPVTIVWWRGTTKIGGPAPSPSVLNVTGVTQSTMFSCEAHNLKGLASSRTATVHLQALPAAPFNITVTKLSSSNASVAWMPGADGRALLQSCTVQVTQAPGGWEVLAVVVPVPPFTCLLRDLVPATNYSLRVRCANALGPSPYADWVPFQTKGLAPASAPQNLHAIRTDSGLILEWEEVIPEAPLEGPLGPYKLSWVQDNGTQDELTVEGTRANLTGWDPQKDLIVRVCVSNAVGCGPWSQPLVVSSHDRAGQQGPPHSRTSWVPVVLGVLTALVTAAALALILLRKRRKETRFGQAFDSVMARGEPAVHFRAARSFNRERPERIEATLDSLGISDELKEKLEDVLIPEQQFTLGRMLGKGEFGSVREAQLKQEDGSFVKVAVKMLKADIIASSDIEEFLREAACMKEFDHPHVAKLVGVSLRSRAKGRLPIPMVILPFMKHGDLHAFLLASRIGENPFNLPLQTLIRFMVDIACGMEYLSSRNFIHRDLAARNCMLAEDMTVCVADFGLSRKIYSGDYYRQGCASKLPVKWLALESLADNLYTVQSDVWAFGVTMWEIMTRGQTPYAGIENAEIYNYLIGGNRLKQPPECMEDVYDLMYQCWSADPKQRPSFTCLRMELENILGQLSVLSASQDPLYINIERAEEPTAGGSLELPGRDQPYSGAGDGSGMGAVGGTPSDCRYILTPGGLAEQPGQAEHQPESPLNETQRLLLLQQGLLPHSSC

[11] = target: T2, Tyrosine-protein kinase receptor TYRO3 (Homo sapiens); details: at 1 µM
[12] = target: Tyrosine-protein kinase Yes (Homo sapiens) (UniProt P07947); details: at 0.1 µM
[13] = target: Tyrosine-protein kinase Yes (Homo sapiens) (UniProt P07947); details: at 1 µM
[14] = target: T3, Tyrosine-protein kinase ZAP-70 (Homo sapiens) (UniProt P43403); details: at 0.1 µM
T3 sequence (whole entry): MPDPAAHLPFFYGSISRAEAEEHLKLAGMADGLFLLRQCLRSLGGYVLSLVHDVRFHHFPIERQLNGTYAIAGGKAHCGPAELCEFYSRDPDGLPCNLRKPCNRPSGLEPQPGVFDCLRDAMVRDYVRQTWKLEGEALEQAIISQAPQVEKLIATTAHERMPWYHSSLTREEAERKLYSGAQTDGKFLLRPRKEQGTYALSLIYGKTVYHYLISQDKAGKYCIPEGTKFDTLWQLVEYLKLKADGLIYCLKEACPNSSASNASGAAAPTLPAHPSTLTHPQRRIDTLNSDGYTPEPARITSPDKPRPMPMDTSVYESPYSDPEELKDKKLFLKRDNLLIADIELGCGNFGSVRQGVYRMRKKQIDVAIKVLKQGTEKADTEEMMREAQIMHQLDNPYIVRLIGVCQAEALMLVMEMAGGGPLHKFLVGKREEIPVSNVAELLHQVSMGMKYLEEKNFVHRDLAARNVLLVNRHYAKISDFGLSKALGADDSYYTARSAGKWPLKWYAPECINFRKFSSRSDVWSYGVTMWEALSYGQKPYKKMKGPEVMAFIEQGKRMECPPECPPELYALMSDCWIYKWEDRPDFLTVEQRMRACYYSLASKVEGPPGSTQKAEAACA

[15] = target: T3, Tyrosine-protein kinase ZAP-70 (Homo sapiens); details: at 1 µM
[16] = target: Serine/threonine-protein kinase B-raf (Homo sapiens) (UniProt P15056); details: at 0.1 µM
[17] = target: Serine/threonine-protein kinase B-raf (Homo sapiens) (UniProt P15056); details: at 1 µM
[18] = system: Serine/threonine-protein kinase B-raf (Homo sapiens), P15056 [V600E]; details: at 0.1 µM
[19] = system: Serine/threonine-protein kinase B-raf (Homo sapiens), P15056 [V600E]; details: at 1 µM
[20] = target: RAF proto-oncogene serine/threonine-protein kinase (Homo sapiens) (UniProt P04049); details: at 0.1 µM;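 also: values are mean CRAF kinase inhibition from profiling of the GSK Published Kinase Inhibitor Set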

Vascular endothelial growth factor receptor 1 (Homo sapiens), sequence (P17948 whole entry): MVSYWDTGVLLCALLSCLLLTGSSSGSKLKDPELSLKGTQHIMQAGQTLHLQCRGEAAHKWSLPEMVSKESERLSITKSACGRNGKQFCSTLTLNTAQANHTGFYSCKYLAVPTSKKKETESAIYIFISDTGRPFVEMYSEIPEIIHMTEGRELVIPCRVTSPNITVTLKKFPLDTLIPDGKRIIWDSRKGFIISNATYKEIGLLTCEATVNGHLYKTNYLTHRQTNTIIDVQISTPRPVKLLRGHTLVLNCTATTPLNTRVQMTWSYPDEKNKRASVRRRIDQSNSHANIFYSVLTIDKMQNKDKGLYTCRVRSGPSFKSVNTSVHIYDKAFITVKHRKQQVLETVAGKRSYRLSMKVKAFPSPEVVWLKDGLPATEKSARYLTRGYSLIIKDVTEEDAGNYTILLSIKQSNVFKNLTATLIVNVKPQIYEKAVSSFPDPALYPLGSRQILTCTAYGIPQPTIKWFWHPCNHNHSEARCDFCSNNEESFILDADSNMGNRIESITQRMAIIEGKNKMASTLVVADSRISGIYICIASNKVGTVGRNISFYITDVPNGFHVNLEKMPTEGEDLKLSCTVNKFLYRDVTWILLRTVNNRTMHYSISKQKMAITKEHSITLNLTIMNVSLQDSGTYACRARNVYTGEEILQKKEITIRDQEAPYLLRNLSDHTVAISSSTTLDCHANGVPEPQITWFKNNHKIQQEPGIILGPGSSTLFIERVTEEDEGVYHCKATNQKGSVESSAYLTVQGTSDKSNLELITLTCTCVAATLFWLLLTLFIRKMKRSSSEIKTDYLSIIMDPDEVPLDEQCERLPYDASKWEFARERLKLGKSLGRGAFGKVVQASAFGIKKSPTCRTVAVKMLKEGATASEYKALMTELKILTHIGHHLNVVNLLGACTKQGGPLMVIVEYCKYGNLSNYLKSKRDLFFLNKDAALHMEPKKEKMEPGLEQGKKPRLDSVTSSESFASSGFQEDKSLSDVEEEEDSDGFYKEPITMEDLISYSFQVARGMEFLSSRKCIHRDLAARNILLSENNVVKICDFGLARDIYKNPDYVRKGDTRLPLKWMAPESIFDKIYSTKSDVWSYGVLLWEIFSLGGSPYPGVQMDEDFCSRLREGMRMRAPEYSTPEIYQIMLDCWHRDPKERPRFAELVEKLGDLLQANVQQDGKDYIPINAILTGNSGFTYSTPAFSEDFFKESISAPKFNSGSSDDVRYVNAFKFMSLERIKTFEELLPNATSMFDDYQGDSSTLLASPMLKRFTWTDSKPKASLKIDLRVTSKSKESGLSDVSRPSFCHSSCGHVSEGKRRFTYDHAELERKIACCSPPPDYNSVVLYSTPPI
Fibroblast growth factor receptor 4 (Homo sapiens), sequence (P22455 22-802 limits assumed): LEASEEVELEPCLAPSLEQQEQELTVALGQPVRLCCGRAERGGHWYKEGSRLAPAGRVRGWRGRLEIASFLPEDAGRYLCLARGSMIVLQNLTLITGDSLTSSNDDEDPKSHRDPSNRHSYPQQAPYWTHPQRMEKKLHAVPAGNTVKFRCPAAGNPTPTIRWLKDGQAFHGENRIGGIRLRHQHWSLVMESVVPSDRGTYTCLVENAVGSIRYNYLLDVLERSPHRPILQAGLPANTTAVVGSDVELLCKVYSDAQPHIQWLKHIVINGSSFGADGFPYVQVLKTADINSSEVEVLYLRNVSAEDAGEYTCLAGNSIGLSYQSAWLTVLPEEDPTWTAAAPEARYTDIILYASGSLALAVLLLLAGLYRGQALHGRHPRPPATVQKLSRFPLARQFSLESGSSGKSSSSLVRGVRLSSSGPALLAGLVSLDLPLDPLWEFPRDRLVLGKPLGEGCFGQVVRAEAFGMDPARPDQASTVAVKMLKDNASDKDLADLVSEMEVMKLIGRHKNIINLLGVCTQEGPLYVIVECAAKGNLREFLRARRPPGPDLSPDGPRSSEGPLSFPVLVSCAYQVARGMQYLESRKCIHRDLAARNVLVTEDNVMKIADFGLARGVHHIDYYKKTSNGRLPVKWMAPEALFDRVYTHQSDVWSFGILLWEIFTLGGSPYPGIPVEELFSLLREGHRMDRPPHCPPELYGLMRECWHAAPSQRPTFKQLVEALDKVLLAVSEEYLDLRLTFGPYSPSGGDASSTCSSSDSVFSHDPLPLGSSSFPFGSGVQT
Tyrosine-protein kinase Fgr (Homo sapiens), sequence (P09769 2-529 limits assumed): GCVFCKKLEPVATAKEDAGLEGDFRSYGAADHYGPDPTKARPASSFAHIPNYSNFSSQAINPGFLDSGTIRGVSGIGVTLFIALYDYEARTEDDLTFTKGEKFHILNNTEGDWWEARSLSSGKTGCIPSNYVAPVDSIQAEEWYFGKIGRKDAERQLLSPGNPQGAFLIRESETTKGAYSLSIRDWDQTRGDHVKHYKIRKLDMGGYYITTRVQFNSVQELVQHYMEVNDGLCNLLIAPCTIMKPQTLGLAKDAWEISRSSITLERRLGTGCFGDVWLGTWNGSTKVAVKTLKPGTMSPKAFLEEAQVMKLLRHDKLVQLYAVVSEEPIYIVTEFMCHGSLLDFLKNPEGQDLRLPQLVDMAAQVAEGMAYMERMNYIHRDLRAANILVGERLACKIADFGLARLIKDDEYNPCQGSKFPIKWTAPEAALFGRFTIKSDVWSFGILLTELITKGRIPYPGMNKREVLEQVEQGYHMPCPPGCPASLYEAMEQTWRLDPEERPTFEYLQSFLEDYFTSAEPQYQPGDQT
Serine/threonine-protein kinase B-raf (Homo sapiens), P15056 [V600E], sequence (P15056 whole entry V600E): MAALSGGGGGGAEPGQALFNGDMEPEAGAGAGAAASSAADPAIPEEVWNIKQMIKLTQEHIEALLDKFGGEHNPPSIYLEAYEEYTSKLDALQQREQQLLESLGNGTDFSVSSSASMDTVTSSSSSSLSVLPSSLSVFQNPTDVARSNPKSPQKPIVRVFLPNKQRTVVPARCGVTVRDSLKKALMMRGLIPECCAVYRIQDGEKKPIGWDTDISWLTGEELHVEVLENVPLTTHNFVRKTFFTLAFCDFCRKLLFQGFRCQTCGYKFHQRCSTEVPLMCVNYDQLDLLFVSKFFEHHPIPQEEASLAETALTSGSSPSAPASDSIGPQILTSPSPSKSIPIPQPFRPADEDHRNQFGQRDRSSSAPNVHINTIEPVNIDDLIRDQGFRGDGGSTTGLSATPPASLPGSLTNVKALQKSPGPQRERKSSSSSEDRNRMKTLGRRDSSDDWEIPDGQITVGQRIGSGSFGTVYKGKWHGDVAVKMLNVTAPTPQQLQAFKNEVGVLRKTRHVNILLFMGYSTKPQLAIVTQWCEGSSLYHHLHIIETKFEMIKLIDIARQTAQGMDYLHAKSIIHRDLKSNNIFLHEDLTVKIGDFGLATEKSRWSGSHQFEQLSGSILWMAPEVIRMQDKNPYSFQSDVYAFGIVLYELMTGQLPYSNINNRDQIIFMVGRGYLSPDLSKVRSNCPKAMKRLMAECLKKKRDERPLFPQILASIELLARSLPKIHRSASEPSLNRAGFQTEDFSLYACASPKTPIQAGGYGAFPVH
Serine/threonine-protein kinase B-raf (Homo sapiens), sequence (P15056 whole entry): as the sequence (P15056 whole entry V600E) above, with E600V counted along it
Non-receptor tyrosine-protein kinase TYK2 (Homo sapiens), sequence (P29597 whole entry): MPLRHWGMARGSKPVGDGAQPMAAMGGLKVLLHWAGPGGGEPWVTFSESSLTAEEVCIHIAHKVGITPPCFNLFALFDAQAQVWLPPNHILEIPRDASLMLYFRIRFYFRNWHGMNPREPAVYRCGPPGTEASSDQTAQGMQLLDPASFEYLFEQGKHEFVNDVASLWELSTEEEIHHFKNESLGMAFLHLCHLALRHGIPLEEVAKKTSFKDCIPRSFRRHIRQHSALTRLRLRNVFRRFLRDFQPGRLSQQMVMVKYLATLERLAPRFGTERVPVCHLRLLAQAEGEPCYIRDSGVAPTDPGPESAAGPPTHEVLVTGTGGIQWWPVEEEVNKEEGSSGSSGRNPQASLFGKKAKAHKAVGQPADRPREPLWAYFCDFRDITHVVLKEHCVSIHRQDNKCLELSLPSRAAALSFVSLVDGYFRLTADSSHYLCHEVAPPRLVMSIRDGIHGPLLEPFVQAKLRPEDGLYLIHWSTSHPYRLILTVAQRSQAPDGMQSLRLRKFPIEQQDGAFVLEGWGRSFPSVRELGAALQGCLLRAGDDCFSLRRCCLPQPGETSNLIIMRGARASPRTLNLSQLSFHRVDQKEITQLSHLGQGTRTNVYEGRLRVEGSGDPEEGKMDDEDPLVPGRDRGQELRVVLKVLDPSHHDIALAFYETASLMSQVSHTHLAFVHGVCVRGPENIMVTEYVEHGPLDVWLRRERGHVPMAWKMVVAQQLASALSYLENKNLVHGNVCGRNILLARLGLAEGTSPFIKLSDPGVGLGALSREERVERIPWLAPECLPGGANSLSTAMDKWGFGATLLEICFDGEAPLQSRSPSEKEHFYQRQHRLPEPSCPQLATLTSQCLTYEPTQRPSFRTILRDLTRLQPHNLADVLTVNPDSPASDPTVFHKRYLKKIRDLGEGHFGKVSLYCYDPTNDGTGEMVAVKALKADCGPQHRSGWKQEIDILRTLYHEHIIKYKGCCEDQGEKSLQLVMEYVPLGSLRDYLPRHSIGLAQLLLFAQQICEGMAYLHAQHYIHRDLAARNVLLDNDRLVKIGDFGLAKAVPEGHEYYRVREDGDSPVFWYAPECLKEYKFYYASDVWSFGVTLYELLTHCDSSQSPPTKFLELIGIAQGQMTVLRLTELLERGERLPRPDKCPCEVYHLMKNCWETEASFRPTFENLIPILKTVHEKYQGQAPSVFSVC

COc1ccc(C2=C(N3CCc4ccccc43)C(=O)NC2=O)cc1
inhibition [1]: 1.06%
inhibition [2]: 5.11%
inhibition [3]: 3.99%
inhibition [4]: 1.27%
inhibition [5]: 2.89%
inhibition [6]: 3.27%
inhibition [7]: 2.59%
inhibition [8]: 5.76%
inhibition [9]: -5.5%
inhibition [10]: 4.63%
inhibition [11]: 3.41%
inhibition [12]: 4.87%
inhibition [13]: 5.12%
inhibition [14]: 3.72%
inhibition [15]: -0.45%
inhibition [16]: 5.73%
inhibition [17]: 7.39%
inhibition [18]: 6.3%
inhibition [19]: 4.71%
inhibition [20]: -3.24%

Fc1ccc(-c2nc3n(c2-c2ccncc2)CCS3)cc1
inhibition [1]: -1.43%
inhibition [2]: 3.23%
inhibition [3]: 5.64%
inhibition [4]: 0.95%
inhibition [5]: 4.64%
inhibition [6]: 2.5%
inhibition [7]: 4.49%
inhibition [8]: 4.1%
inhibition [9]: -3.88%
inhibition [10]: 2.21%
inhibition [11]: 2.33%
inhibition [12]: 3.03%
inhibition [13]: 7.29%
inhibition [14]: -2.56%
inhibition [15]: -1.24%
inhibition [16]: 5.8%
inhibition [17]: 7.17%
inhibition [18]: 5.81%
inhibition [19]: 5.73%
inhibition [20]: 1.81%

CN(C)CCCNc1nccc(-c2c(-c3ccc(F)cc3)nn3cc(C(F)(F)F)ccc23)n1
inhibition [1]: -0.45%
inhibition [2]: 1.41%
inhibition [3]: 9.12%
inhibition [4]: 0.51%
inhibition [5]: 1.19%
inhibition [6]: 0.5%
inhibition [7]: 4.18%
inhibition [8]: -2.41%
inhibition [9]: -0.14%
inhibition [10]: 1.1%
inhibition [11]: 1.35%
inhibition [12]: 0.79%
inhibition [13]: -0.45%
inhibition [14]: -2.33%
inhibition [15]: -4.78%
inhibition [16]: 2.11%
inhibition [17]: 2.24%
inhibition [18]: 2.52%
inhibition [19]: 2.19%
inhibition [20]: 3.17%
